Source: ChEMBL document CHEMBL3433997, “St. Jude Leishmania screening dataset” (2016)

target: Solute carrier family 2, facilitated glucose transporter member 1 (Homo sapiens) (UniProt P11166); assay: ST_JUDE_LEISH: Cytotoxicity at 2uM final concentration against transgenic Leishmania Mexicana promastigotes LmGLUT1 that are glucose transport deficient and complemented with the human glucose transporter GLUT1. Activity is measured by DNA content using SYBR green in vitro; format: functional
Sequence (P11166 whole entry): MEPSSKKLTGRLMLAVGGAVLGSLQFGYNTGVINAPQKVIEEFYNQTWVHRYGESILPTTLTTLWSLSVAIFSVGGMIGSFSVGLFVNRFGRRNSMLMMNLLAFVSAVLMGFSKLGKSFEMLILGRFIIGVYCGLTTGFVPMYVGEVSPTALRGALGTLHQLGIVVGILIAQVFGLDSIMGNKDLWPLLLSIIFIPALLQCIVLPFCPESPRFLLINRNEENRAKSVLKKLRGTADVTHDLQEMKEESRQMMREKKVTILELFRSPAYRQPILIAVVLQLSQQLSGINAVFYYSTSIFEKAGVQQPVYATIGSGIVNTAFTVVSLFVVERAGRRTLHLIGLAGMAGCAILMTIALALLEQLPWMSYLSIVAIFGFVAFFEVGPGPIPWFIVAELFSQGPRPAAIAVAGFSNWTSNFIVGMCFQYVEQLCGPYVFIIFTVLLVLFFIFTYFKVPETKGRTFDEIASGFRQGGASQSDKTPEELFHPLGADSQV

| SMILES | inhibition [%] |
| --- | --- |
| CC[C@H](NC(=O)c1c(N)c(-c2sccc2Cl)nc2ccccc12)c1ccccc1 | 3.8 |
| Cc1nnsc1C(=O)Nc1ccc(-c2cccc(-c3nc4cc(F)ccc4[nH]3)c2)cc1 | 1.36 |
| COc1ccccc1N1CCN(Cc2cc(C(C)C)c(C)cc2O)CC1 | 3.59 |
| Cc1cc(Cl)c(Cl)cc1NC(=O)Nc1cccc(C(F)(F)F)c1 | 1.27 |
| Cc1cc(N2CCCN(C)CC2)nc(Nc2ccc(Cl)cc2)n1 | 1.53 |
| CCC(ON1C(N)=NC(N)=NC1(C)C)c1ccc(Cl)cc1 (stereo not given) | 6.11 |
| COc1c(C2=CCN(CCCCNC(=O)c3ccc(-c4ccc(C#N)cc4)cc3)CC2)c(C)cc2c1C(C)(C)CCC2(C)C | 2.63 |
| CCN(CC)CCN(Cc1ccc(-c2ccc(C(F)(F)F)cc2)cc1)C(=O)Cn1c(CCc2cccc(F)c2F)nc(=O)c2sccc21 | 0.1 |
| COc1ccccc1C(=O)Nc1ccc(Nc2nc(C)cc(N(C)C)n2)cc1 | 7.13 |
| CCN(CC)CCn1c2ccccc2c2ccc(C(=O)Nc3ccc4sc(C)nc4c3)cc21 | 13.2 |
| COCCNCc1cccc(-c2ccc3c(Nc4cc(O)c(Cl)cc4F)ccnc3c2)c1 | 2.97 |
| CCC[C@@H]([C@@H](CC(C)C)C(=O)N[C@@H](CCC/N=C(/N)NS(C)(=O)=O)C(=O)Nc1nccs1)N(O)C=O | 7.57 |
| CCOC(=O)C1=C(C)NC(Cn2ccnc2)=C(C(=O)OCC)C1c1ccc(C(C)(C)C)cc1 (stereo not given) | 2.7 |
| CNCCNCc1ccc(-c2cccc(-c3nc4cc(F)ccc4[nH]3)c2)cc1 | 2.53 |
| c1ccc(COc2ccc(Cn3ccc(-c4ccc(-n5ccnc5)cc4)n3)cc2)cc1.c1ccc(COc2ccc(Cn3nccc3-c3ccc(-n4ccnc4)cc3)cc2)cc1 | 0.24 |
